Source: PubChem BioAssay AID504329 (Southern Research Specialized Biocontainment Screening …, 2011)
The campaign covered roughly 340,000 compounds. About 1,000 (0.29%) were called active. Cut-off read from the data, not from the text of the source: inconclusive = inhibition above about 27% without an active follow-up result; inactive = below that. These entries were drawn from the full list. Potency and affinity values are given separately.

experiment: NS1A inhibition, H1N1 influenza, cell based functional assay (AID 504329); conditions: percent inhibition, at 12.5 µM, stronger effect = higher value

| Structure (SMILES) | inhibition |
| --- | --- |
| CCOC(=O)N1CCN(S(=O)(=O)N2CCCC(C(=O)NCc3ccc(OC)cc3)C2)CC1 (stereo not drawn) | -1.33% (inactive) |
| CCOC(=O)c1cnc2c(OC)cccc2c1N1CCN(c2ccccn2)CC1 | 3.27% (inactive) |
| CC(=O)OCCc1c(C)nc2nc[nH]n2c1=O | -2.62% (inactive) |
| O=C(Cc1ccc(Cl)cc1)Nc1ccccc1C(=O)Nc1ccc(C(=O)O)cc1 | 9.57% (inactive) |
| O=C1CCN(S(=O)(=O)c2ccccc2)CCN1CCOCc1ccc(Cl)cc1 | -21.7% (inactive) |
| Cc1ccc(S(=O)(=O)NC(=O)Nc2ccccc2)cc1 | -7.51% (inactive) |
| Cc1ccc(S(=O)(=O)NC(=O)Nc2ccc(F)cc2)cc1 | -6.14% (inactive) |
| O=C(CCc1nnc(Cc2ccc(-c3ccccc3)cc2)o1)NCC1CC1 | -11.2% (inactive) |
| COc1ccc(CCN2CC(C(=O)Nc3ccccc3F)CC2=O)cc1OC (stereo not drawn) | -13.5% (inactive) |
| O=C(NCCCn1ccnc1)C(=O)NCC1OCCN1S(=O)(=O)c1ccc(F)cc1 (stereo not drawn) | 19.7% (inactive) |
| O=C(NCCCn1ccnc1)C(=O)NCC1OCCN1S(=O)(=O)c1ccc(Cl)cc1 (stereo not drawn) | 13.8% (inactive) |
| Cc1ccc(/C=C/C(=O)NC(C)c2ccccc2)cc1 (stereo not drawn) | 2.36% (inactive) |
| O=C(CSCc1ccc([N+](=O)[O-])cc1)Nc1ccccc1C(=O)O | -16.2% (inactive) |
| O=[N+]([O-])c1cc(Cl)ccc1N1CCOCC1 | 6.25% (inactive) |
| COc1cc([N+](=O)[O-])c(N2CCOCC2)c([N+](=O)[O-])c1OC | 3.06% (inactive) |
| Cc1cccc(OC(=O)n2c(=S)oc3cc(Cl)ccc32)c1 | 1.29% (inactive) |
| CC(C)[C@H](NC(=O)C1CCN(C(=O)[C@@H]2CCCN2)CC1)C(=O)NCc1ccc(F)cc1 | -5.22% (inactive) |
| COc1ccccc1C(=O)NC(=S)/C=C1/N(C)c2ccccc2C1(C)C | 22.9% (inactive) |
| Cc1ccc(C(=O)NC(=S)/C=C2\N(C)c3ccccc3C2(C)C)cc1 | 5.06% (inactive) |
| O=C(COc1cccc(NC(=O)c2cccs2)c1)c1ccc(F)cc1 | -6.64% (inactive) |
| COc1ccccc1C(=O)NNC(=S)NC(=O)c1cccs1 | 8.16% (inactive) |
| COc1ccc(C(=O)NC(=S)NNC(=O)c2ccccc2O)cc1 | 0.2% (inactive) |
| O=C(NC(=S)NNC(=O)c1ccco1)c1ccc(F)cc1 | 9.62% (inactive) |
| O=C(NNC(=O)c1ccccc1O)c1ccco1 | -15.8% (inactive) |
| O=C(NC(=S)NNC(=O)c1cc2ccccc2cc1O)c1ccco1 | 12.9% (inactive) |

| Structure (SMILES) | inhibition |
| --- | --- |
| Cc1onc(-c2ccccc2)c1C(=O)NC(=S)NNC(=O)c1ccc(O)cc1 | 22% (inactive) |
| Cc1onc(-c2ccccc2)c1C(=O)NC(=S)NNC(=O)c1ccccc1O | 20.2% (inactive) |
| Cc1ccccc1C(=O)NNC(=S)NC(=O)c1cccs1 | -2.01% (inactive) |
| O=C(c1ccc([N+](=O)[O-])cc1)N(c1ccccn1)c1ccccn1 | 2.4% (inactive) |
| Cc1ccc(NC(=O)c2cccc(NC(=O)/C=C/c3ccco3)c2)cc1C | -4.7% (inactive) |
| Cc1cccc(-c2ccc3ncnc(NCc4cccs4)c3c2)c1 | -11% (inactive) |
| O=C(O)c1cc2ccccc2n1-c1ccccc1 | 16.9% (inactive) |
| CN(C)N=C1c2cc(S(=O)(=O)N3CCOCC3)ccc2-c2ccc(S(=O)(=O)N3CCOCC3)cc21 | 19.5% (inactive) |
| O=C(CCN1C(=O)/C(=C/c2ccccc2Cl)SC1=S)Nc1cccnc1 | -1.44% (inactive) |
| O=C(CCN1C(=O)c2ccccc2S1(=O)=O)N1CCN(c2ccccc2F)CC1 | -1.99% (inactive) |
| Cc1ccccc1C(=O)NNC(=S)NC(=O)c1ccccc1 | -4.23% (inactive) |
| O=C(NC(=S)NNC(=O)c1ccccc1O)c1ccc([N+](=O)[O-])cc1 | 1.41% (inactive) |
| Cc1ccccc1C(=O)NNC(=S)NC(=O)c1cccnc1 | 2.35% (inactive) |
| O=C(NNC(=S)NC(=O)c1ccccc1)c1cccc([N+](=O)[O-])c1 | -20.7% (inactive) |
| Cc1ccc(C(=O)NC(=S)NNC(=O)c2ccccc2O)cc1 | 34.2% (inactive) |
| O=C(NNC(=S)NC(=O)c1ccccc1)c1cccnc1 | 4.4% (inactive) |
| Cc1ccc(-n2c(CNc3ccc(F)cc3)nnc2SCC(N)=O)cc1 | 6.65% (inactive) |
| Cc1cccc(NS(=O)(=O)c2cccc(C(=O)N3CCN(C/C=C/c4ccccc4)CC3)c2)c1 | -7.79% (inactive) |
| CCN(c1ccccc1)S(=O)(=O)c1ccc2c(c1)CCCN2C(C)=O | 5.4% (inactive) |
| CC(=O)CCCC(NS(=O)(=O)CCC(Cl)(Cl)Cl)c1ccccc1 (stereo not drawn) | 1.88% (inactive) |
| Oc1ccccc1C=NCCCCCCN=Cc1ccccc1O | -8.96% (inactive) |
| Oc1ccccc1C=NCCN=Cc1ccccc1O | 18.6% (inactive) |
| COc1cccc(CN(C)C(=O)c2ccc(OCC(=O)N3CCOCC3)c(OC)c2)c1 | -6.73% (inactive) |
| COc1ccccc1OCc1nc2ccccc2[nH]1 | 1.78% (inactive) |
| CCOC(=O)c1nc(Nc2ccc(Nc3ccccc3)cc2)c2ccccc2n1 | 10.9% (inactive) |

| Structure (SMILES) | inhibition |
| --- | --- |
| CCOC(=O)c1nc(Nc2ccc(N3CCOCC3)cc2)c2ccccc2n1 | -12.1% (inactive) |
| CCCCCC(=O)Nc1ccc(S(=O)(=O)Nc2nccc(C)n2)cc1 | -0.66% (inactive) |
| Cc1ccc2nc(C)cc(N3CCOCC3)c2c1 | -16.8% (inactive) |
| Cc1csc(NC(=O)CSc2nnc(NC(=O)C3CC(=O)N(c4ccccc4)C3)s2)n1 (stereo not drawn) | -4.67% (inactive) |
| O=C(CSc1ccc2nnc(-c3ccncc3)n2n1)Nc1nccs1 | -1.97% (inactive) |
| Cc1nnc(NC(=O)CSc2ccc3nnc(-c4ccccn4)n3n2)s1 | 15.4% (inactive) |
| O=C(CSc1ccc(-c2ccccn2)nn1)Nc1nccs1 | 4.83% (inactive) |
| COc1ccc(C)cc1NC(=O)CSc1ccc(-c2cccnc2)nn1 | -8.69% (inactive) |
| Cc1ccc(NC(=O)CSc2ccc(-c3ccccn3)nn2)c(C)c1 | 3.42% (inactive) |
| Cc1csc(NC(=O)CSc2ccc(-c3ccccc3)nn2)n1 | -3.27% (inactive) |
| COc1ccc(NC(=O)CSc2ccc(-c3ccccn3)nn2)cc1OC | 1.4% (inactive) |
| Cc1ccccc1NC(=O)CSc1ccc(-c2ccccn2)nn1 | 12.1% (inactive) |
| COc1cccc(N2CCN(C(=S)Nc3ccccc3)CC2)c1 | 4.19% (inactive) |
| COc1ccc(CCNC(=O)COC(=O)c2ccc(C)s2)cc1 | -10% (inactive) |
| COc1ccc(C(CNC(=O)C2CC(=O)N(Cc3ccc(C)cc3)C2)N(C)C)cc1 (stereo not drawn) | -3.01% (inactive) |
| O=C(NCCc1ccc(F)cc1)C1CCCCC1 | 2.71% (inactive) |
| CCOC(=O)C1CCCN(C(=O)COc2ccc(N(C)S(=O)(=O)c3ccc(F)cc3)cc2)C1 (stereo not drawn) | -23.6% (inactive) |
| Cc1nnc(SCC(=O)Nc2ccc(Cl)cn2)n1Cc1ccccc1 | 1.7% (inactive) |
| CCOC(=O)Nc1n[nH]c(NC(=O)OCC)c1[N+](=O)[O-] | 8.99% (inactive) |
| CN1/C(=C\C=Nc2ccccc2)C(C)(C)c2ccccc21 | -3.07% (inactive) |
| CN1/C(=C\C=Nc2ccc3ccccc3c2)C(C)(C)c2ccccc21 | 2.41% (inactive) |
| CO/N=C/C=C1/N(C)c2ccccc2C1(C)C | 11.6% (inactive) |
| CN1/C(=C\C=N\O)C(C)(C)c2ccccc21 | -7.5% (inactive) |
| Cc1ccc(-c2nc(CNC(=O)c3cc(C)on3)cs2)cc1 | -7.61% (inactive) |
| O=C(N/N=C/c1ccccc1)C1CCCN1C(=O)c1cc([N+](=O)[O-])cc([N+](=O)[O-])c1 (stereo not drawn) | -6.49% (inactive) |

| Structure (SMILES) | inhibition |
| --- | --- |
| CNS(=O)(=O)c1cccc(C(=O)OCc2cc(=O)n3cc(Br)ccc3n2)c1 | 1.47% (inactive) |
| CCCCCSc1cc(OC)c(CCN)cc1OC | 15.3% (inactive) |
| CCCCCSc1cc(OC)c(CCN(C)C)cc1OC | 10.3% (inactive) |
| NC(=O)NCc1cccs1 | -4.81% (inactive) |
| CC(C)N(Cc1nc2ccccc2[nH]1)C(C)C | -21.7% (inactive) |
| O=C(O)COCc1nc2ccccc2[nH]1 | -15.3% (inactive) |
| CCn1c(SCC(=O)Nc2nccs2)nnc1-c1cccnc1 | -5.86% (inactive) |
| O=C(CN1CCN(c2ccccn2)CC1)Nc1ccc([N+](=O)[O-])cc1C(=O)Nc1ccccc1F | 12% (inactive) |
| COc1cc(NC(=O)c2cc([N+](=O)[O-])ccc2NC(=O)CNCc2ccccn2)cc(OC)c1 | -1.96% (inactive) |
| COc1ccc(NC(=O)c2cc([N+](=O)[O-])ccc2NC(=O)CNC2CCCCC2C)c(OC)c1 (stereo not drawn) | -6.01% (inactive) |
| O=C(CNC1CCCCC1)Nc1ccc([N+](=O)[O-])cc1C(=O)Nc1ccccc1F | -6.89% (inactive) |
| CCn1c(=O)c([N+](=O)[O-])c(NC2CCS(=O)(=O)C2)c2ccccc21 (stereo not drawn) | -2.22% (inactive) |
| CC(C)C(c1nnnn1C(C)(C)C)N1CCC(Cc2ccccc2)CC1 (stereo not drawn) | -3.35% (inactive) |
| CCCN(CCC)Cc1c(C(=O)N/N=C/C(C)=C\c2ccccc2)nnn1-c1nonc1N | 6.9% (inactive) |
| COc1cc(/C=C(\NC(=O)c2ccccc2)C(=O)NC(C(=O)O)c2ccccc2)cc(OC)c1OC (stereo not drawn) | 2.4% (inactive) |
| O=[N+]([O-])c1ccc(O)c2cccnc12 | -3.9% (inactive) |
| Cc1ccccc1-c1nn[nH]n1 | -2.96% (inactive) |
| Cc1ccccc1NCc1ccc(O)c2ncccc12 | 11.8% (inactive) |
| CC(C)COCc1ccc(O)c2ncccc12 | 1.04% (inactive) |
| c1ccc2c(-c3nn[nH]n3)cccc2c1 | -2.59% (inactive) |
| Cc1cccc(NCc2ccc(O)c3ncccc23)c1 | -1.23% (inactive) |
| Cc1ccc(NCc2ccc(O)c3ncccc23)cc1 | -2.47% (inactive) |
| Cc1ccc([N+](=O)[O-])c2cccnc12 | -5.17% (inactive) |
